Results reported in PubChem BioAssay (Tox21).
Records with an inconclusive call do not appear. Activity calls are given as the source filed them. Calls follow the shape of the dose curve; as a rule, active = well fitted cell-killing curve with a large enough effect in the repeat runs; inconclusive = weak or mixed curves; inactive = flat fitted curve, though single readings scatter.

Experiment: qHTS RealTime-Glo MT Cell Viability Assay in HepG2 cells - 8 hour (AID 1224873); also: nearly all actives have a fitted effect of over 55% in size
Settings: RealTime-Glo luminescence; series mostly up to 76.8 µM; viability change, negative = cytotoxic: at the top concentration
From the text: National Center for Advancing Translational Sciences [NCATS]
NIH Chemical Genomics Center [NCGC]
U.S. Environmental Protection Agency [EPA]
National Institutes of Environmental Health Sciences [NIEHS]
National Toxicology Program [NTP]
U.S. Food and Drug Administration [FDA]
Measure of cell viability is critical in the cell-base assay. Analysis of cell viability is necessary for the characterization of cell responses to cytotoxic drugs and environmental stress. A RealTime-Glo MT Cell Viability Assay to monitor cell viability in real time of continues cell culture during 40 hours of compound treatment was used to screen Tox21 10K library compounds in HepG2 cells. The RealTime-Glo MT Cell Viability Assay is a nonlytic, homogeneous, bioluminescent method to measure cell viability in real time using a simple, plate-based method. The assay involves adding NanoLuc luciferase and a cell-permeant prosubstrate to cells in culture. Viable cells reduce the proprietary prosubstrate to generate a substrate for NanoLuc luciferase. This substrate diffuses from cells into the surrounding culture medium, where it is rapidly used by the NanoLuc Enzyme to produce a luminescent signal. The signal correlates with the number of viable cells, making the assay well suited for cytotoxicity studies.
Tox21 Assay Protocol Summary:
The mixture of HepG2 cell suspension and reagents were dispensed at 600cells/6 ul/well in 1536-well tissue culture treated black solid bottom plates using a Multidrop dispenser. After the assay plates were incubated at a 37 C/5% CO2 incubator for 5 hours, 23 nL of compounds dissolved in DMSO, positive and negative controls was transferred to the assay plate by a pintool work station. The plates were incubated at 37 C for 40 hours. The luminescence intensity were measured at 0h, 8h, 16h, 24h, 32h and 40h time points using ViewLux plate reader during compound treatment.
% is scaled to controls: 0 for no effect and ±100 for the full control effect.

Row | Compound | viability change, negative = cytotoxic
1 | C=C(C)[C@@H]1CC[C@@H](C)C[C@@H]1O | 4.18% (inactive)
2 | Cc1oc(=O)oc1CN1CCN(c2cc3c(cc2F)c(=O)c(C(=O)O)c2n3C(C)S2)CC1 (stereo not given) | 0.622% [at 35.3 µM] (inactive)
3 | CC(C)(C)NCCO | 0.533% (inactive)
4 | COC(/C=C(\C)CCC=C(C)C)OC | 4.95% (inactive)
5 | F[Si-2](F)(F)(F)(F)F | 0.307% (inactive)
6 | Nc1c(NC/C=C\COc2cc(CN3CCCCC3)ccn2)c(=O)c1=O | 6.05% [at 15.8 µM] (inactive)
7 | CO[Si](CCCS)(OC)OC | -1.61% (inactive)
8 | NS(=O)(=O)c1cc2c(cc1Cl)NC(C(Cl)Cl)NS2(=O)=O (stereo not given) | 2.53% [at 35.3 µM] (inactive)
9 | CC(C)CCCC(C)CC=O (stereo not given) | 5.54% (inactive)
10 | Nc1ccc(/C=C/c2ccc(N)cc2S(=O)(=O)O)c(S(=O)(=O)O)c1 | 5.84% [at 0.29 µM] (inactive)
11 | CCc1nccnc1C | 5.36% (inactive)
12 | CC(=O)c1ccc(OCC(=O)N2CCCCC2)cc1 | 0.692% [at 35.3 µM] (inactive)
13 | CCCCCCCCCCCCC | -8.32% (inactive)
14 | CCCO | 0.398% (inactive)
15 | c1ccc(CNc2ncnc3nc[nH]c23)cc1 | -4.3% (inactive)
16 | O=[Si]=O | 2.84% (inactive)
17 | NC(=O)C1(N2CCCCC2)CCN(CCCC(=O)c2ccc(F)cc2)CC1 | 0.677% [at 35.3 µM] (inactive)
18 | O=C1NC2NC(=O)NC2N1 (stereo not given) | 0.2% (inactive)
19 | CCCCCCCCCCCCCC(=O)OC | -0.437% (inactive)
20 | CC(=O)OC[C@H]1O[C@@H](OC(C)=O)[C@H](OC(C)=O)[C@@H]1OC(C)=O | -6.94% [at 35.3 µM] (inactive)

Row | Compound | viability change, negative = cytotoxic
21 | O=C(Oc1ccccc1C(=O)O)c1ccccc1O | -1.88% [at 35.3 µM] (inactive)
22 | COCC(=O)Nc1c(I)c(C(=O)NCC(O)CO)c(I)c(C(=O)N(C)CC(O)CO)c1I (stereo not given) | 0.334% [at 35.3 µM] (inactive)
23 | CC(=O)OCC(=O)[C@@]1(O)[C@H](OC(C)=O)C[C@H]2[C@@H]3CCC4=CC(=O)C=C[C@]4(C)[C@@]3(F)[C@@H](O)C[C@@]21C | -6.28% [at 35.3 µM] (inactive)
24 | CCOC(=O)CCCCCCCCC(=O)OCC | 0.0822% (inactive)
25 | O=CN1CCOCC1 | -4.48% (inactive)
26 | NS(=O)(=O)c1cc2c(cc1Cl)NC(CC1CCCC1)NS2(=O)=O (stereo not given) | -1.78% [at 35.3 µM] (inactive)
27 | CC(CC(=O)O)CC(C)(C)C (stereo not given) | 2.62% (inactive)
28 | C=CCOc1cc(Cl)ccc1C(=O)NCCN(CC)CC | 1.31% [at 35.3 µM] (inactive)
29 | C[Si]1(C)N[Si](C)(C)N[Si](C)(C)N1 | 6.4% (inactive)
30 | COC(OC)C(C)c1ccccc1 (stereo not given) | 4.27% (inactive)
31 | c1ccccc1 | -12.9% (inactive)
32 | CC(C)COC(=O)CC(C(=O)OCC(C)C)S(=O)(=O)O (stereo not given) | 1.68% (inactive)
33 | C=C[C@@H](C)CCC=C(C)C | 2.71% (inactive)
34 | CCCCOC(=O)C(C)OC(=O)CCC (stereo not given) | 0.257% (inactive)
35 | CO/N=C(/C(=O)N[C@@H]1C(=O)N2C(C(=O)O)=C(Cn3nnc(C)n3)CS[C@H]12)c1csc(N)n1 | 1.24% [at 35.3 µM] (inactive)
36 | Cc1cccc(Nc2ccncc2S(=O)(=O)NC(=O)NC(C)C)c1 | 6.75% [at 35.3 µM] (inactive)
37 | O=C(/C=C/c1ccccc1)NCCO | -2.01% [at 35.3 µM] (inactive)
38 | COc1ccc(/C=N/NC(=O)c2ccncc2)cc1OC | 0.934% [at 35.3 µM] (inactive)
39 | CCC(O)C(C)(C)C (stereo not given) | 0.316% (inactive)
40 | CN=C(NC#N)NCCSCc1csc(N=C(N)N)n1 | 2.27% [at 35.3 µM] (inactive)
